# Data as given in ChEMBL document CHEMBL4296182, “CO-ADD screening of NIH NCI Diversity Set V”.
# For part of these data: Potency and affinity values are given separately.
# Assays:
# [1] = tested on: Staphylococcus aureus; experiment: Antibacterial activity against Staphylococcus aureus MRSA ATCC 43300 (CO-ADD:GP_020); MIC in CAMBH media using NBS plates, by Resazurin F(560/590); assay type: functional; conditions: Concentration 20 uM, ASSAY_TEST Inhibition of Bacterial Growth, detection method Resazurin, Fluorescence (ex560/em590), MEDIA CAMHB, plate type 384well, CORNING #3640, time 18 hr
# [2] = tested on: Acinetobacter baumannii; experiment: Antibacterial activity against Acinetobacter baumannii ATCC 19606 (CO-ADD:GN_034); MIC in CAMBH media using NBS plates, by Resazurin F(560/590); assay type: functional; conditions: Concentration 20 uM, ASSAY_TEST Inhibition of Bacterial Growth, detection method Resazurin, Fluorescence (ex560/em590), MEDIA CAMHB, plate type 384well, CORNING #3640, time 18 hr
# [3] = tested on: Escherichia coli; experiment: Antibacterial activity against Escherichia coli ATCC 25922 (CO-ADD:GN_001); MIC in CAMBH media using NBS plates, by Resazurin F(560/590); assay type: functional; conditions: Concentration 20 uM, ASSAY_TEST Inhibition of Bacterial Growth, detection method Resazurin, Fluorescence (ex560/em590), MEDIA CAMHB, plate type 384well, CORNING #3640, time 18 hr
# [4] = tested on: Klebsiella pneumoniae; conditions: Concentration 20 uM; ASSAY_TEST Inhibition of Bacterial Growth; detection method Absorption (OD600); MEDIA CAMHB; plate type 384well; NBS; CORNING #3640; time 18 hr
# [5] = tested on: Candida albicans; conditions: 20 µM
# [6] = tested on: Cryptococcus neoformans; conditions: Concentration 20 uM; ASSAY_TEST Inhibition of Fungal Growth; detection method Resazurin; Absorption (OD600-OD570); plate type 384well; NBS; CORNING #3640
Structure (SMILES),Inhibition [1] [%],Inhibition [2] [%],Inhibition [3] [%],Inhibition [4] [%],Inhibition [5] [%],Inhibition [6] [%]
COc1cc(C(O)c2nc3ccccc3s2)cc(OC)c1OC (stereo not given),9.75,-15.16,6.66,12.12,9.5,-12.06
Cc1ccc(NC(=O)Nc2cccnc2)cc1NC(=O)Nc1cccnc1,4.86,3.3,5.1,8.48,-3.78,-10.14
CCCCCCCCCCCCC(NC(C)=O)(C(=O)OCC)C(=O)OCC,14.33,7.7,5.2,18.57,7.18,-2.7
CN1CCN(C2=NCCO2)CC1,4.85,-15.45,15.25,13.16,3.03,6.31
Nc1nc(N)nc(C2C=CCCC2)n1 (stereo not given),1.35,-5.4,16.17,16.96,0.09,-8.05
CCOC(=O)Nc1csnn1,13.65,-5.72,13.49,14.72,5.16,-5.84
O=C(O)/C=C\C(=O)Nc1ccc(-c2ccccc2)cc1,-11.84,13.91,-6.62,15.61,23,-5.96
C=C(C)C(=O)Nc1ccc(NC(C)C)cc1,12,5.36,6.32,8.48,4.24,-6.96
Nc1ncnc2c1cnn2C1CCCCC1,-0.45,-2.92,-6.81,9,1.58,-3.99
O=C(Cn1ccc(=O)[nH]c1=O)Nc1ccc(C(=O)O)c(O)c1,10.2,-9.39,10.79,11.75,-1.14,-6.61
O=C(CC1C=Cc2ccccc2N1C(=O)c1ccccc1)c1ccccc1 (stereo not given),3.75,6.29,9.32,9.71,2.1,-5.82
O=S(=O)(c1ccc2c(c1)CCCN2)N1CCC[C@H]2CCCC[C@@H]21,4.63,-20.33,3.15,6.75,8.6,-4.42
CCOC(=O)c1c(C)nc(C)c(C(=O)OCC)c1-c1cccnc1,-3.54,13,-4.27,5.06,0.35,-2.16
O=C1COc2c1ccc(O)c2O,0.46,-23.14,5.49,7.13,0.16,-9.43
C=CCOCCN(CC)CC,-2.28,-4.48,-9.5,7.56,2.62,15.03
CC(C)(C)NC1=NCCNC(c2ccccc2)=C1.CS(=O)(=O)O,-3.88,8.25,7,11.55,1.18,-14.32
O=[N+]([O-])c1cc2cccnc2c2ncccc12,-17.5,-9.82,9.62,9.1,0.77,-9.49
CCC1(C(=O)OC)CCc2c(cc(OC)c3ccccc23)C1=O (stereo not given),5.5,-17.62,8.82,8.69,3.67,-10.67
O=C(C(Cl)Cl)N1CC2CCC(CC2)C1,-8.6,7.03,-13.8,1.03,-0.88,23.84
Oc1ccc2c(ccc3[nH]cnc32)c1,7.97,-12.34,17.76,18.56,-0.43,-9.86
Oc1ccc2ccccc2c1/N=N/c1ccc(F)cc1,3.11,4.07,-0.77,13.5,-3.66,-8.4
CCOC(=O)c1ccc2c(c1)NCc1cccc(OC)c1O2,4.26,-16.83,9.22,6.83,9.96,-17.21
CCOC(=O)/C=C/c1nc(O)c(C)c(C(=O)OCC)n1,-2.98,-11.68,5.55,4.47,0.35,-10.31
O=C(CSc1nc2ccc([N+](=O)[O-])cc2s1)c1ccc2ccccc2c1,-1.33,12.85,5.26,23.99,1.85,15.23
C#CC1(N2CCCCC2)CCCCC1,17.84,-17.5,12.63,-1.14,-1.65,-12.88

Structure (SMILES),Inhibition [1] [%],Inhibition [2] [%],Inhibition [3] [%],Inhibition [4] [%],Inhibition [5] [%],Inhibition [6] [%]
CCC(C)n1c(C)cc(=O)n1C(C)CC (stereo not given),2.1,-5.44,-0.28,0.77,-0.29,-4.99
CCS(=O)(=O)C1C(=O)N(C)C(S(=O)(=O)CC)C(=O)N1C (stereo not given),23.63,9.14,3.65,7.03,1.37,-11.73
Sc1nccn1-c1ccccc1Cl,5.33,14.25,-3.3,6.92,3.82,-5.04
O=c1n(CC2CO2)c(=O)n(CC2CO2)c(=O)n1CC1CO1 (stereo not given) [TEROXIRONE],0.12,-10.62,4.44,8.68,3.23,-12.57
O=c1nc(Oc2ccccc2)nc2ncccn12,18.68,13.4,27.8,4.93,7.13,-13.98
c1ccc(-c2nc(-c3nccc4ccccc34)oc2-c2ccccc2)cc1,-13.7,-4.32,-16.8,-4.05,15.1,12.09
O=C(O)CCC(=O)OCCN(Cc1ccc(Oc2ccc([N+](=O)[O-])cc2)cc1)C(=O)C(Cl)Cl,-5.95,0.5,-4.03,4.09,4.52,-1.27
CCOC(=O)c1cnn2c(SC)ncnc12,10.61,5.37,-2.6,12.61,5.51,-8.81
O=c1oc(-c2ccccc2)c(-c2ccccc2)c2ccccc12,13.22,4.08,7.81,4.41,1.88,-4.28
O=c1[nH]c(=O)n2ncnc2[nH]1,16.94,-11.21,5.82,7.37,-1.3,-10.02
C#CCCOC(=O)Nc1ccccc1,2.35,-10.74,7.7,4.67,2.19,-13.66
Cc1nn(-c2ccccc2)c2c1C(c1ccc([N+](=O)[O-])cc1)C(C#N)=C(N)O2 (stereo not given),11.47,2.7,1.25,12.44,-1.55,-5.09
CSc1nc2cc(S(=O)(=O)N3CCCCC3)ccc2s1,2.12,9.92,-7.83,10.24,7.84,2.72
Nc1n[nH]c(CO)n1.O=C(O)CO,4.42,-8.74,3.45,8.84,0.2,-5.13
Clc1nc(Oc2ccccc2)nc(-c2cn(-c3ccccc3)c3ccccc23)n1,2.81,4.85,6.07,3.03,-0.88,-13
COc1cc(-c2ccc(NC(=O)NC3CC3)c(OC)c2)ccc1NC(=O)NC1CC1,15.12,-9.96,13.19,5.08,3.52,-5.24
Oc1cccc2cnccc12,-5.81,3.26,3.71,12.61,1,3.35
CCOc1nc(OCC)c2cnn(C)c2n1,17.13,-11.25,5.79,6.34,3.82,-3.08
COc1cc(CC(=O)C(=O)O)oc(=O)c1,12.14,6.41,-2.06,12.51,3.8,-8.52
COC1OCC(O)C(NC(=O)N(C)N=O)C1O (stereo not given),-1.39,15.65,-7.74,18.14,5.35,-2.94
COc1ccc(OCC(O)CN2CCN(c3ccc(Cl)cc3)CC2)cc1 (stereo not given),-0.5,8.48,10.52,5.97,-0.41,-11.59
O=C(/C=C\c1ccc(O)c(O)c1)OC1C(O)CC(OC(=O)/C=C/c2ccc(O)c(O)c2)(C(=O)O)CC1O (stereo not given),21.21,-10.3,9.77,14,-2.85,-1.87
COc1ccccc1/C=C1\Cc2ccccc2C1=O,-0.35,7.42,-7.65,12,10.8,-2
Cc1ccc(S(=O)(=O)NC(=O)Nc2nccs2)cc1,16.17,-9.13,9.78,14.17,1.46,-5.56
O=c1nc2onnc2c(/C=N\O)[nH]1,11.4,-9.04,10.25,15.41,-0.67,-3.06
